NPR1 antag: antagonists of human natriuretic peptide receptor Npr1; P16066; HEK293 hNpr1 GloSensor cGMP, ANP-stimulated luminescence; Potency, µM (top dose mostly 46.3 µM), inactives show top-dose activity change, negative = inhibition, hits mostly inhibitors; 76,000 tested, 1.6% active; AID 1347048; calls by dose curve; also: nearly all actives have a fitted effect of over 60% in size
Target sequence (P16066 whole entry, looked up): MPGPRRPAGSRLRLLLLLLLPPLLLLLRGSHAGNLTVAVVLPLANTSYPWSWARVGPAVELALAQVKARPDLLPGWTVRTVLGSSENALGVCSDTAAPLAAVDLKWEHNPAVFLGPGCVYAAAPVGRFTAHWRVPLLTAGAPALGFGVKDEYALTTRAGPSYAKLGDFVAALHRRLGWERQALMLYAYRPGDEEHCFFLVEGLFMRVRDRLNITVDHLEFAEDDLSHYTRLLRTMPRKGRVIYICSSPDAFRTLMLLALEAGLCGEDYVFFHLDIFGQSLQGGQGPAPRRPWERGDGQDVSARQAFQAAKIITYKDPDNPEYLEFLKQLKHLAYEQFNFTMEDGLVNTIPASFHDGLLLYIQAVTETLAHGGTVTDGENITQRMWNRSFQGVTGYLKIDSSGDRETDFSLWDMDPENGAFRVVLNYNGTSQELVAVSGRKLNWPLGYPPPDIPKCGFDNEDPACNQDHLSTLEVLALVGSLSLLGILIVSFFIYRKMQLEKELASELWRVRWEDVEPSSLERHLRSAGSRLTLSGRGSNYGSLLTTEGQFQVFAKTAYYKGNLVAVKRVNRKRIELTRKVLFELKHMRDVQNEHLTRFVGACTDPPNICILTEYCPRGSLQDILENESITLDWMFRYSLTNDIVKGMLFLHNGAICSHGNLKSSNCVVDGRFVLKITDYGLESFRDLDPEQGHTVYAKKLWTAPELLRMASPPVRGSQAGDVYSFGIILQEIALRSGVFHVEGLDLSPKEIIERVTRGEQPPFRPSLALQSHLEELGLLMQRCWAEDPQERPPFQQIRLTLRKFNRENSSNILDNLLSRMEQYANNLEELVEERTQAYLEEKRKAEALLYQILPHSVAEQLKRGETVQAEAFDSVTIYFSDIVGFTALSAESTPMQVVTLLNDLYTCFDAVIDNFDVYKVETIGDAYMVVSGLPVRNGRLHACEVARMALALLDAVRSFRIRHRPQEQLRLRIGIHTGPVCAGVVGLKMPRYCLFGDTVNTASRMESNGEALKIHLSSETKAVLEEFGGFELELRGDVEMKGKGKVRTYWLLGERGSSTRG
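Compound pre-incubated 30 min at room temperature on GloSensor-loaded HEK293 cells stably carrying hNpr1 and the pGS-40F cGMP biosensor. Stimulation uses hNppA at 0.1 nM final; luminescence is taken at baseline and 20 min post-agonist.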
NIH3T3 tox: NIH 3T3 cell cytotoxicity; Potency, µM (highest dose often 96.7 µM), for the others: at the top dose activity change, negative = cytotoxicity, usual class: inhibitors; 94,000 tested, 4.3% active; NIH 3T3 viability, CellTiter-Glo ATP luminescence, 48-72 h; also: nearly all actives have a fitted effect of over 55% in size
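NIH 3T3 cells at 400 cells/well received 23 nL of compound by pintool and were incubated 48 or 72 h at 37 °C. Viability was read as ATP-coupled CellTiter-Glo luminescence.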
FLuc inh: inhibitors of firefly (Photinus pyralis) luciferase. purified P. pyralis luciferase, luminescence, biochemical. P08659. 76,000 tested, 2.5% active. Potency, µM (titrated, usually from 115 µM), most hits filed as inhibitors; also: nearly all actives have a fitted effect of over 65% in size
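Luminescence read by CCD imaging after purified firefly luciferase (10nM final) was added to substrate buffer holding 10uM D-luciferin and 10uM ATP, pH 7.5, pre-dosed with compound.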
HEK cytotox: HEK 293 cell cytotoxicity; HEK 293 viability, ATP luminescence (CellTiter-Glo), 48-72 h; Potency, µM (top dose mostly 115 µM), inactives show at the highest dose activity change, negative = cytotoxicity, usual class: inhibitors; 94,000 tested, 6.6% active; also: nearly all actives have a fitted effect of over 60% in size
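Cytotoxicity was scored by loss of ATP-coupled luminescence (CellTiter-Glo) in HEK 293 cells. Compound treatment ran 48 or 72 hr at 37 degree Celsius, 5% CO2, 95% humidity.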
Numbers without * were called inactive; i = inactive; ? = inconclusive; nt = no result shown; [ ] = dose if it differs, or a comment. The list is not random: actives were taken first. Their share in the collection is about 11%. Unless noted, calls follow the shape of the dose curve; as a rule, active = well fitted curve in the direction sought with a large enough effect; inconclusive = small, poorly fitted or top-dose-only effect, or another doubt; inactive = no such curve, though single readings can be large; an effect the other way counts as inactive or inconclusive. % is scaled to controls: 0 for no effect and ±100 for the full control effect; potency is read from the fitted curve at half-maximal effect.

SMILES | NPR1 antag | NIH3T3 tox | FLuc inh | HEK cytotox
O=C(C1CCCC1)N1CCc2nc(-c3ccc(Cl)cc3)nc(-c3ccccc3)c2C1 | -13% | ? | ? | 18µM*
Cc1ccc(C2Cn3nnc(C(=O)N4CCC(C(=O)Nc5ccc(F)c(F)c5)CC4)c3CO2)cc1 (stereo not given) | 0% | -15% | 40µM* | ?
N#Cc1cccc(-c2ccnc(N[C@H]3CO[C@H]4[C@@H]3OC[C@H]4OC(=O)Nc3cccc(C(F)(F)F)c3)n2)c1 | ? | -22% | i | 28µM*
Cn1ncc2c(C(=O)N3CCC(C#N)CC3)cc(-c3ccc(Cl)cc3Cl)nc21 | nt | -32% | nt | ?
Cc1noc2c(NCCN(C)C)cc(-c3ccccn3)nc12 | 1%[70.6 µM] | ? | i | 79µM*
Cc1ccc(-c2cccc(CN3CCCC(N[S+](C)(=O)[O-])C3)c2)cc1Cl (stereo not given) | nt | 28µM* | nt | 22µM*
COc1ccc2nc3n(c2c1)[C@@H](CNC(=O)NC(C)C)COC3 | -1%[70.6 µM] | 4%[138 µM] | i | 1%[172 µM]
CNC(=O)c1cc(C2CC2)nc2onc(C3CCCN(C(=O)c4ccccc4C)C3)c12 (stereo not given) | nt | -13% | nt | 5%
Cc1noc(-c2ccc3c(c2)OCO3)c1C(=O)N1CCC(Cc2ccccc2)CC1 | -26% | ? | i | ?
O=C(O)CCCC(=O)N1CCN2C(=O)c3cc(-c4ccco4)ccc3NC(=O)[C@@H]2C1 | 4%[70.6 µM] | -19%[138 µM] | i | -19%[172 µM]
O=C(N[C@H]1CO[C@H]2[C@@H]1OC[C@@H]2Nc1nccc(-c2ccccc2)n1)N1CCOCC1 | 5%[70.6 µM] | 0%[174 µM] | i | -8%[172 µM]
COc1ccccc1-c1ccc(CN2CCN(c3ccc(Cl)nn3)C(=O)C2)cc1 | -2% | -14% | i | -14%
CCNC(=O)N1CCC(Oc2ccccc2-c2nc(-c3cnccn3)no2)C1 (stereo not given) | 0% | -6% | i | -3%
COC(=O)CNC(=O)C1CCCN1C(=O)c1cccc(-c2ccccn2)c1 (stereo not given) | nt | -9% | nt | -12%
Cc1ccc(Nc2ccnc(N3CCC(NC(=O)N(C)C)CC3)n2)cc1 | nt | 45µM* | nt | ?
CN(Cc1cccc(N2CCN(C(=O)OC(C)(C)C)CC2)c1F)[S+](C)(=O)[O-] | nt | ? | nt | 79µM*
CNc1nccc(N2CCC(CC(=O)N3CCN(c4cccc(OC)c4)CC3)CC2)n1 | ? | ? | i | 25µM*
C=CCOCC(O)CN1CCC(=O)N(Cc2ccccc2)Cc2cc(F)ccc21 (stereo not given) | nt | -29% | nt | ?
COc1ccc(Nc2ccnc(N3CCN(C(=O)c4ccccc4F)CC3)n2)cc1 | nt | 35µM* | nt | ?
CC(C)NC(=O)NC[C@H]1OC[C@@H](NCc2ncc[nH]2)[C@@H]1O | -1%[70.6 µM] | -6%[174 µM] | i | 1%[172 µM]
COc1ccccc1-c1cc(N2CCOCC2=O)c2cncn2c1 | -9%[70.6 µM] | 100µM* | i | -43%[172 µM]
CC(C)CNc1nccc(C2(c3ccccc3Cl)CCNCC2)n1 | -6% | 28µM* | i | 25µM*
O=C(NCCCN1CCCC1=O)c1csc(N2CCN(c3ccc(F)cc3)CC2)n1 | -17% | -24% | i | ?
Cc1nn(-c2ccc(C(F)(F)F)cc2)c(C)c1[C@@H]1C=C[C@@H](NC(=O)NC2CCCCC2)C1 | -20% | ? | i | ?
CC1=C[C@@H](CN(C)CCc2ccccn2)[C@H](C(C)C)C[C@H]1Cc1nnc(-c2ccncc2)o1 | 1% | ? | i | 79µM*
SMILES | NPR1 antag | NIH3T3 tox | FLuc inh | HEK cytotox
Cc1ccc2c(n1)OC(COc1ccccc1)CN(c1ccccc1)C2=O (stereo not given) | nt | -11%[46.1 µM] | nt | ?
Cc1noc(C)c1[S+](=O)([O-])N1CCCN(c2ccc3nnc(-c4ccccc4)n3n2)CC1 | nt | -30% | nt | 79µM*
Cc1ccc(C2Cn3nnc(C(=O)N4CCC(C(=O)NCc5cccs5)CC4)c3CO2)cc1 (stereo not given) | 3% | 3% | 35µM* | 5%
N#CC1CCN(C(=O)C2CCCN2Cc2ccc(-c3cncnc3)cc2)CC1 (stereo not given) | nt | -8% | nt | 3%
CN1c2cc(C(=O)Nc3cccc(Br)c3)ccc2C(=O)N2CCCCCC21 (stereo not given) | 1% | ? | ? | ?
COc1ccc(-c2nc(-c3ccccc3)nc3c2CN([S+](=O)([O-])c2cccs2)CC3)cc1 | 4% | -11% | i | 1%
CC1=C[C@@H](CN2CCN(C)CC2)[C@H](C(C)C)C[C@H]1Cc1nnc(-c2ccc(C)cc2)o1 | -11%[70.6 µM] | 22µM* | i | 28µM*
CC1=C[C@@H](CNS(=O)(=O)c2ccc(F)cc2)[C@H](C(C)C)C[C@H]1CC(=O)NCCN(C)C | 0% | 40µM* | i | ?
O=C(c1ccccc1Cl)N1CCCC(C(=O)N2CCC(N3Cc4cccn4C3=O)CC2)C1 (stereo not given) | nt | -22% | nt | -26%
Cc1cccc(OCC(=O)N2CCC(c3n[nH]c(=O)n3Cc3ccc(F)cc3)CC2)c1 | 0% | 20µM* | i | -11%
Fc1ccc(-c2cnc([C@@H]3COCCN3Cc3cccnc3)[nH]2)c(F)c1 | -11%[70.6 µM] | ? | i | ?
C=CCNC(=O)[C@@H]1Cc2cn(CC3CC3)c3cccc(c23)[C@H](CC(C)C)N1 | -16%[70.6 µM] | ? | i | 50µM*
CN(C)C(=O)c1cn2cc(-c3ccc(F)cc3)sc2n1 | nt | -18%[138 µM] | nt | -24%[172 µM]
O=C(NCc1ccc(F)cc1)c1nc(-c2cccc(C(F)(F)F)c2)c2cnccn12 | 0% | -23% | i | ?
O=C(c1cc2n(n1)CC(c1ccc3c(c1)OCO3)OC2)N1CCN(c2ccccc2)CC1 (stereo not given) | ? | ? | i | ?
O=c1cc(N2CCOCC2)oc2c(-c3cccnc3)nccc12 | 6%[70.6 µM] | 79µM* | i | -9%[172 µM]
O=C(c1ccc2nnc(-c3cncc(Cl)c3)n2c1)N1CCOCC1 | nt | -19% | nt | -3%
Cc1ccc(CN(C)Cc2ccc(-c3ccccc3)cc2)cc1 | 19%[70.6 µM] | ? | i | ?
CCOC(=O)[C@H]1[C@@H](O)C(=O)N(C(C)C)C12CCN(C(=O)c1csc(-c3cccs3)n1)CC2 | nt | ? | nt | 2%
COc1ccc(CCC(=O)N2CCCC(c3nc(-c4ccccc4)no3)CCNC(=O)CC2)cc1 (stereo not given) | 5% | ? | i | 89µM*
CC(=O)N1CCC(c2nn(-c3ccc(F)cc3)c(=O)[nH]2)CC1 | 23%[70.6 µM] | -21%[138 µM] | i | -22%[172 µM]
COc1ccccc1-c1cc(Nc2ccc(N3CCOCC3)cc2)c2onc(C)c2n1 | 2%[70.6 µM] | ? | i | 63µM*
COc1ccc(OC2CCN(C(C)=O)CC2)c(C(=O)NCc2csc(C(C)C)n2)c1 | 8% | i | i | 3%
COC(=O)c1cc2n(n1)CCCN(C(=O)COc1ccc(C)c(C)c1)C2 | -1% | 0% | i | -4%
CC(C)CCC(C)Nc1ncnc2c1CN(C1CCCNCC1)C(=O)CN2C (stereo not given) | nt | ? | nt | -23%
O=C(Cc1ccccc1F)N1CCN(c2cc(-c3ccc(Cl)cc3)[nH]n2)CC1 | 0% | -14% | i | -7%
O=C(NC1CCCN(c2ccc3nnc(-c4ccccc4)n3n2)C1)c1cccc(Cl)c1 (stereo not given) | nt | -18% | nt | 3%

Bioassay records (PubChem BioAssay)
